Test results reported in the supplement of paper PMC3334620.
The full ranking holds about 33,000 sequences; the median of “E-score (-0.5 to 0.5)” is about -0.01, and the highest 2% start at about 0.26. The entries come from a sample that favours the highest values as a whole.

These sequences were tested against Ste12 (UniProt P13574) (assay: PBM E-score (8-mer binding enrichment) (E-score (-0.5 to 0.5)); higher = stronger / more preferred TF binding). Conditions: protein concentration: 200 nM; construct: GST-DNA-binding domain.
Chain of UniProt P13574 (P13574 whole entry, the tested form may be a part): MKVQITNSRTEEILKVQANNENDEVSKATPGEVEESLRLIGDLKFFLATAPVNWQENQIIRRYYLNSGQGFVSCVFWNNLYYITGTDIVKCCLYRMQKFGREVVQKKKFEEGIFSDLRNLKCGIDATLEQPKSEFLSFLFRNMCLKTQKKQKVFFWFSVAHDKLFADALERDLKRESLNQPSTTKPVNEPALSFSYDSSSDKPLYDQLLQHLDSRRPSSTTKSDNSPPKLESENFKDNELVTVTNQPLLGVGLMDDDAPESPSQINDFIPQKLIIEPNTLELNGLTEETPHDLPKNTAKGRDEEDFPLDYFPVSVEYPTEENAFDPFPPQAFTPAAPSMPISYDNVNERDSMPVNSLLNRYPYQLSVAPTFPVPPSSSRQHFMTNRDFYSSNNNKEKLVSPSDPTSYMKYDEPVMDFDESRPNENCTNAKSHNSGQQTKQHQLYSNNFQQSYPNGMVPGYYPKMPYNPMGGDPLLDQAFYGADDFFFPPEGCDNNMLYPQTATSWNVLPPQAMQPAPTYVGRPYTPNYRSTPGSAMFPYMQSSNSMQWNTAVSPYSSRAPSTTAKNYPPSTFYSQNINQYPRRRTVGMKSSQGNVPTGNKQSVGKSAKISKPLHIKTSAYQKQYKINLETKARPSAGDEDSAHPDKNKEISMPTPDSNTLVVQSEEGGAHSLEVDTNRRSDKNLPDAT
Description: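 Universal 'all 10-mer' protein binding microarrays (Agilent AMADID 015681) probed with GST-tagged S. cerevisiae TFs (full-length or DBD) made by in vitro transcription/translation (PURExpress), about 100-200 nM. Bound TF was detected with fluorescent anti-GST. Each ungapped 8-mer (which stands for itself and its reverse complement) is scored by the PBM enrichment score (E-score), a modified Wilcoxon-Mann-Whitney statistic from -0.5 to +0.5, computed with the Universal PBM Analysis Suite. Scale: above 0.35 generally sequence-specific binding.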

Sequence	PBM E-score
CGGAGAAG	-0.00086
GTGCAAGA	-0.145
GAAACGAA	0.367
AAATAGAC	-0.0352
CAAAGTCG	0.0234
ATGAATGC	0.138
TTGATAAA	0.277
CCTTTACA	-0.103
AGTTCAAA	0.138
CCGCCCCC	-0.00614
GTGTATTA	0.25
AAAATGAT	0.317
CAGTTTCC	0.0749
AAACGTGG	0.0452
ATTAAACG	0.155
TCGAAAAA	0.238
AATTAAAC	0.241
CAACGAAA	0.13
TAGTTTAA	0.171
CAGTAGGG	-0.176
ACAAGCGG	0.106
CTGATCAC	-0.0885
CGGGGGAA	0.0885
TTCTCAAA	0.291

Sequence	PBM E-score
CGCAATCA	0.0872
ATAACCAG	-0.0264
AAAAACCC	0.0736
ACAAAGCA	0.29
AGACAAGC	-0.0877
ATTTCGAA	0.253
ACAAAACG	0.35
AATGTTTG	0.0124
GCAGAGGC	-0.185
AACATAAC	0.0575
AACAGGGC	0.0987
CGTATAAA	0.263
AAAGTCGT	-0.0472
GACTGAAA	0.241
ATCAAGCA	0.0192
AACTTTAG	0.0874
GTGAACGA	0.047
ATTTCAAA	0.272
AGATGAAG	0.102
AAACATCA	0.328
GACTCCCC	-0.26
GTGTGTCA	0.321
AAACACAA	0.291
ATGCGCAC	0.0144

Sequence	PBM E-score
TAAACATA	0.218
CCCGTTGC	-0.145
GCCAGCTA	-0.192
TCTTCTCA	0.019
ATACCAGG	0.0311
GGGTAAAC	0.119
CGCAGGCA	-0.062
GATGGTTA	-0.0584
TTTATAAA	0.271
ATCTATGC	-0.0236
CCAAACGG	-0.0425
AAAGAAAA	0.351
ACGGGCCC	-0.199
TGACCTCA	-0.0719
CAATACCC	-0.00702
TTCCAAAA	0.277
CTGGTTTC	0.244
AAGTCACC	-0.0787
CCCCTCCG	0.171
GTCTGATA	0.16
ATTTTTTG	0.222
CGTTAAAG	0.0915
ACATCTTA	-0.0589
TTAATAAA	0.344

Sequence	PBM E-score
ATATTAAT	0.298
ATTAAATA	0.292
ACAAACCA	0.00217
GTCTGAAA	0.314
ACTATTAC	0.0443
GCCGCCGC	-0.0603
ATCTGATG	0.109
GCACAGCA	-0.102
CTGTTTTA	0.308
AGATAGAA	-0.0615
CGAGCGCA	0.0982
CCAAACCC	0.194
AGGTCAGA	-0.113
CGGCTGGC	-0.117
CACAAAGC	0.0779
ATTGAGAG	-0.0617
CAAACCTA	0.0393
ATTGAGAC	0.122
AACAAGCC	-0.125
CATTTTAA	0.27
AACGTTGG	0.038
GAATGAAC	0.016
